DT40 TDP1 CPT = qHTS for Inhibitors of human tyrosyl-DNA phosphodiesterase 1 (TDP1): qHTS in cells in presence of CPT; chicken DT40 Tdp1-/-;hTDP1 cells + 20 nM CPT, ATP luminescence, 48 h; Potency, µM (highest dose often 46.2 µM), inactives show at the highest dose activity change, negative = growth inhibition, most hits filed as inhibitors; 420,000 tested, 12% active; AID 686979, 2013; further: potency means the concentration at half of the fitted maximal effect; nearly all actives have a fitted effect of over 55% in size
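Chicken DT40 Tdp1-/- cells complemented with human TDP1, 400 cells/well, exposed to compounds plus 20 nM camptothecin for at least 48 h at 37 C; viability read as ATP content by CellTiter-Glo luminescence.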
IL-1B inflam inh = qHTS for Inhibitors of Inflammasome Signaling: IL-1-beta AlphaLISA Primary Screen; THP-1 LPS/ATP IL-1B secretion, AlphaLISA, 16 h; active compounds read low; activity change, % at 57.5 µM; 360,000 tested, 4.7% active; AID 743279, 2014; in the data active means activity change below about -50%; inconclusive means mostly about -30% to -49%
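Secreted IL-1B measured by AlphaLISA bead assay after 16 h compound exposure of THP-1 cells; compounds (final up to 57.5 uM) added 1 h before LPS (250 ng/mL) and ATP (1.25 mM) stimulation; lower signal means less secretion.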
TDP1 cell noCPT = qHTS for Inhibitors of human tyrosyl-DNA phosphodiesterase 1 (TDP1): qHTS in cells in absence of CPT. AID 686978, 2013. Potency, µM (titrated, usually from 46.2 µM), for the others: top-dose activity change, negative = growth inhibition, most hits filed as inhibitors. DT40 Tdp1-/- hTDP1 cells, no CPT, ATP luminescence, 48 h. 420,000 tested, 15% active; further: potency means the concentration at half of the fitted maximal effect; nearly all actives have a fitted effect of over 55% in size
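Luminescent ATP content (CellTiter-Glo) served as the growth readout. Knockout chicken DT40 cells expressing human TDP1 were exposed to compounds without camptothecin for a minimum 48 hr at 37 °C.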
HT1080-NT tox = qHTS for induction of synthetic lethality in tumor cells producing 2HG: qHTS for the HT-1080-NT fibrosarcoma cell line; HT-1080-NT fibrosarcoma viability, CellTiter-Glo ATP luminescence, 48 h; Potency, µM (series often up to 46.1 µM), for inactives: at the top dose activity, negative = less viability, usual class: cytotoxic; 360,000 tested, 1.6% active;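 further: NT is the 2HG producing partner of a matched IDH1 knockdown line; potency means the concentration at half of the fitted maximal effect; 0% = DMSO-treated cells and -100% = media-only wells without cells; nearly all actives have a fitted effect of over 55% in size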
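Fibrosarcoma NT cells, 750 per well in 5% FBS RPMI, were exposed to compound for 48 hours. Viability: CellTiter-Glo luminescence.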
HT1080 IDH1KD tx = qHTS for induction of synthetic lethality in tumor cells producing 2HG: qHTS for the HT-1080-IDH1KD cell line; HT-1080 IDH1 knockdown viability, ATP luminescence, 48 h; Potency, µM (doses to about 46.1 µM), inactives show top-dose activity, negative = toxicity, hits mostly cytotoxic; 360,000 tested, 2% active; AID 686971, 2013;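 further: potency means the concentration at half of the fitted maximal effect; 0% = DMSO wells and -100% = cell-free medium wells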
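CellTiter-Glo luminescence after 48 h compound exposure at 37 degrees C of IDH1-knockdown HT-1080 cells in 5% FBS RPMI. %Activity scaled between DMSO wells and cell-free media wells, with curves fitted and assigned curve classes.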
An asterisk follows results filed as active; i = inactive; u = inconclusive; x = no result shown; ! = not confirmed by another sample; [ ] = remark or other dose. Hits are enriched below; roughly 19% of the tested compounds scored in any of these assays. Unless noted, the call rests on the fitted dose curve; in most records, active means well fitted curve in the direction sought with a large enough effect; inconclusive means small, poorly fitted or top-dose-only effect, or another doubt; inactive means no such curve, though single readings can be large; an effect the other way counts as inactive or inconclusive. Unless noted, on the % scale 0 is the no-effect control and ±100 the full control effect.

SMILES	DT40 TDP1 CPT	IL-1B inflam inh	TDP1 cell noCPT	HT1080-NT tox	HT1080 IDH1KD tx
Brc1ccccc1CN1CCN(Cc2c[nH]c3ccccc23)CC1	0.52µM*	-103*	1.5µM*	7.3µM*	23µM*
CC(C)OC(=O)C(C(=O)C(F)(F)F)c1cc(NS(=O)(=O)c2ccc3ccccc3c2)c2ccccc2c1O (stereo not given)	23µM*	-61*	21µM*	8.2µM*	12µM*
O=C(OCC(=O)N1CCCC1)c1cnc(Cl)c(Cl)c1	-16%	u	-25%	5%	10%
COc1ccc(N2CCN(C(=O)CCNS(=O)(=O)c3ccc(C)cc3)CC2)cc1	u	0	u	0%	-4%
OCCN1CCN(CC#CCC(c2ccccc2)c2ccccc2)CC1	u	-27	u	-14%	-4%
Nc1nc(=O)n(C2CCCO2)cc1Br (stereo not given)	-19%	-10	-16%	20%	-1%
Cc1ccc(CNC(=O)COC(=O)c2nc(-c3ccccc3)oc2C)cc1	-24%	15	-24%	10%	7%
COc1cccc(OCc2nc3ncc(Br)cc3[nH]2)c1	4.1µM*	60	2.9µM*	2.2µM*	u
Cc1cccc(Oc2cc([N+](=O)[O-])cc3c2C(=O)Nc2ccccc2O3)c1	u	0	13µM*	-3%	-23%
CCn1nc(C)c2c(-c3ccccc3)cc(=O)n(C(C)C(=O)Nc3ccc(OC)c(OC)c3)c21 (stereo not given)	10µM*	x	16µM*	x	x
COc1cc(NC(=O)CSc2nc(-c3ccco3)cc(C(F)(F)F)n2)cc(OC)c1OC	3.7µM*	x	5.2µM*	x	x
Cc1ccc(SCC(=O)OCC(=O)N2CCN(C(=O)c3ccco3)CC2)c(C)c1	-6%	0	4%	0%	0%
COc1cc(C(=O)Nc2nc3ccccc3[nH]2)ccc1OC(F)F	21µM*	-20	15µM*	u	u
CCOC(=O)c1ccc(NC(=O)CCCn2c(=O)c3cccn3c3cccnc32)cc1	u	x	18µM*	x	x
CCOc1cc(N2CCOCC2)c(OCC)cc1NC(=O)CN1C(=O)NC(CC)(c2ccc(F)cc2)C1=O (stereo not given)	-29%	7	-9%	-3%	-1%
COc1ccc(OC2C(=O)N(c3ccc(C)c(C)c3)C2c2ccc(OC)c(OC)c2)cc1 (stereo not given)	u	-7	15µM*	0%	-11%
CCN1/C(=C\C(=S)Nc2ccccc2)Sc2ccccc21	3.7µM*	-97*	3.3µM*	15µM*	9.2µM*
CCn1c2ccccc2c2c3ncc4cccn4c3ccc21	4.1µM*	-76*	6.5µM*	-4%	-28%
NC(=O)CSc1nc2scc(-c3ccc(Cl)cc3)c2c(=O)n1Cc1ccccc1	9.2µM*	55	8.2µM*	-25%	-10%
COc1cc(/C=c2/sc3nc(-c4ccccc4)c(-c4ccccc4)n3c2=O)cc(OC)c1OC	6.5µM*	3	10µM*	1%	0%
COc1ccccc1-c1nc(S(=O)(=O)c2ccc(Cl)cc2)c(N2CCCCCC2)o1	16µM*	x	16µM*	x	x
COc1ccc(CNc2ncnc3c2nnn3C)cc1	-21%	x	-23%	x	x
COC(=O)C[C@H]1C=C[C@@H](NC(=O)c2ccncc2)[C@@H](CO)O1	8%	10	5%	9%	13%
COC(=O)[C@@]1(Cc2ccc(OC)cc2)[C@@H]2C(=CC(=O)[C@H]2CC(=O)C(=O)N2CCCC2)CN1C(=O)c1ccccc1	u	-76*	16µM*	u	21µM*
CCOC(=O)C1=C(C)OC(N)=C(C#N)C1c1cc(F)ccc1F (stereo not given)	u	-66*	u	u	u
SMILES	DT40 TDP1 CPT	IL-1B inflam inh	TDP1 cell noCPT	HT1080-NT tox	HT1080 IDH1KD tx
O=[N+]([O-])c1cc(Cl)cc2c1nc(NCCO)c1ccccc12	18%	-83*	u	u	u
C/C(=N\Nc1cc(C)nc(-c2ccccc2)n1)c1cccc([N+](=O)[O-])c1	21µM*	-29	u	1%	-10%
Cc1cc(C)cc(NC(=S)/C(=C(\[O-])c2ccc(Cl)cc2Cl)[n+]2ccccc2)c1	u	16	-26%	17%	0%
CN1CCN(CC(=O)Nc2sc3c(c2C(=O)Nc2ccccc2)CCCC3)CC1	u	u	u	-23%	u
Nc1cc(Br)cc2c1[nH]c(=O)c1ccccc12	u	0	-19%	-19%	1%
CCc1ccc(/C=C2/Sc3ccccc3N(CC(=O)NCC3CCCO3)C2=O)cc1 (stereo not given)	u	-6	u	-16%	u
CCOC(=O)c1cnc2c(C(=O)OC)cccc2c1NCc1cccnc1	-2%	32	9%	-8%	-7%
CC1CN(C(=O)c2ccc(Br)c(S(=O)(=O)N3CCOCC3)c2)CC(C)O1 (stereo not given)	2%	15	0%	15%	-5%
CN(CCc1ccccc1)C(=O)c1ccc(NC(=O)Cc2ccc(NC(=O)C3CCN(C(=O)CCc4ccccc4)CC3)cc2)cc1	15µM*	23	7.3µM*	u	u
Cc1cc(C)cc(NC(=O)CCc2c(C)nn(-c3ccc(N4CCCC4)nn3)c2C)c1	21µM*	x	26µM*	x	x
COC(=O)CC1Oc2ccccc2-n2cc(-c3ccc(Cl)cc3)nc21 (stereo not given)	7.3µM*	x	1.8µM*	x	x
COc1cccc(CNC(=O)c2sc3nc[nH]c(=O)c3c2C)c1	u	x	-22%	x	x
CCCCOCCCNC(=O)C[C@@H]1C[C@@]2(C(=O)OCC)CCC=C2N(Cc2ccccc2)C1=O	u	-4	u	13%	17%
Nc1ccc2oc3ccc(N)cc3c(=O)c2c1	4%	-73*	-7%	-3%	3%[9.24 µM]
CCOc1ccc(C2=NC(c3cccs3)=Nc3ccc(CC)cc3N2)cc1OCC	u	x	18µM*	x	x
C#CCOCCOCCOCCNc1nc(N2CCOCC2)nc(N2CCN(C(=O)[C@H](CCCCN)n3cc(CCCC)nn3)CC2)n1	0.21µM*	12	1.3µM*	11%	11%
CCOc1ccc(NC(=O)COC(=O)C2CC2C)cc1 (stereo not given)	u	9	18µM*	10%	12%

Source: PubChem BioAssay
